Source: PubChem (National Center for Advancing Translational Sciences (NCATS))
Shiga inhibitor: Shiga toxin inhibition; AID 2315; 290,000 compounds, 9.2% hits; inhibition, % at 38.7 µM; Vero cells, Shiga toxin protein synthesis inhibition reporter; in the data active = inhibition mostly above about 28%, no sharp cut-off; inactive = mostly below about 43%; note: 0% is about no effect
Pf growth 48h: inhibits P. falciparum growth in the first generation, 48 h | P. falciparum luciferase growth in erythrocytes, 48 h | Potency, µM (series often up to 28.7 µM), without a hit: top-dose activity change, negative = inhibition, most hits filed as inhibitors | 310,000 compounds, 5.9% hits; note: potency is the fitted concentration of half-maximal effect; % is set by controls: 0 for no effect and ±100 for the full control effect
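Here the parasites carry a stable luciferase gene and grow inside erythrocytes in Albumax-based RPMI medium with compound for one erythrocytic cycle. Activity is scored as loss of luminescent signal.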
Cycloheximide cs: affects cycloheximide protein synthesis inhibition readout, counter-screen. cell reporter, cycloheximide protein synthesis inhibition counterscreen. max response, %. 300,000 compounds, 12% hits. AID 2314; in the data active = max response mostly above about 13%, no sharp cut-off; inactive = mostly below about 14%; note: read at 38.3 µM for the half of the compounds with a filed dose; 0% is about no effect
HCMV inh: human cytomegalovirus inhibition. activity change, negative = inhibition, % at 57.5 µM. 410,000 compounds, 4.5% hits. HFF cells, HCMV-luciferase reporter, 72 h; hits give low values; in the data active = activity change below about -60%; inconclusive = no clear call, values can overlap the other calls; inactive = above about -39%; note: % is set by controls: 0 for no effect and ±100 for the full control effect
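Two compound doses tested in HFFs infected with HCMV-luciferase, MOI 1 PFU/cell, 72 h at 37C. Lysate luminescence read with OneGlo; data normalized against buffer-only and 10uM Salinomycin inhibitor controls.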
Pf growth 96h: P. falciparum growth inhibition at 96 hour, primary screen for plastid delayed-death inhibitors; Potency, µM (series often up to 28.7 µM), for the others: top-dose activity change, negative = inhibition, actives largely listed as inhibitors; 320,000 compounds, 6.9% hits; P. falciparum luciferase reporter growth, 96 h; AID 504834; note: potency is the fitted concentration of half-maximal effect; % is set by controls: 0 for no effect and ±100 for the full control effect
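96 h incubation, 37 C, 5% CO2, of luciferase-reporter P. falciparum-infected RBCs (2% hematocrit, 0.05% parasitemia final) with test compounds; endpoint luminescence.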
HCV inh: HCV inhibition. AID 651820. Huh7.5.1 HCVcc-Cre infection, luciferase reporter, 44 h. Potency, µM (titrated, usually from 41.8 µM), without a hit: at the top dose activity change, negative = inhibition, hits mostly inhibitors. 340,000 compounds, 3.4% hits; note: potency is the fitted concentration of half-maximal effect; % is set by controls: 0 for no effect and ±100 for the full control effect
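Antiviral activity was scored by luciferase reporter output from cells infected with HCVcc-Cre (~0.5 moi) in presence of compound, 44 h infection period, cells seeded 1,000/well 4 h prior.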
The depositor's hits bear a star; ? = inconclusive; . = not tested or not shown; + = active, no number; [ ] = remark or other dose. The list is not random: actives were taken first. Their share in the collection is about 21%. Unless noted, calls come from the whole dose curve; as a rule, active = well fitted inhibition curve with a large enough effect; inconclusive = small, poorly fitted or top-dose-only effect, or another doubt; inactive = no such curve, though single readings can be large or run the other way.

SMILES	Shiga inhibitor	Pf growth 48h	Cycloheximide cs	HCMV inh	Pf growth 96h	HCV inh
CCc1c(C)sc2c1CCN(Cc1ccc(C#N)cc1)C2c1ccccc1 (configuration not stated)	.	.	.	-24	.	.
CCCC(CCC)C(=O)Nc1cccc(-c2cn3cccnc3n2)c1	.	.	.	-5	.	.
Cc1ccc(/C=c2/sc3n(c2=O)CCCN=3)o1	60*	221%	35*	45	218%	-7%
C[C@@H]1CN([C@H](C)CO)C(=O)CCCn2cc(nn2)CO[C@H]1CN(C)S(=O)(=O)c1ccccc1F	.	.	.	-21	.	.
COc1ccc(CCN2CCCn3c2nc2c3c(=O)n(Cc3ccccc3F)c(=O)n2C)cc1OC	-10	2.3µM*	0	5	2.9µM*	?
O=C(CCS(=O)(=O)c1ccccc1)Nc1nc2cc3c(cc2s1)OCCO3	90*	-36%	45*	35	5.2µM*	2%
CCN1CCC(=NNC(=O)c2ccco2)CC1	53*	.	56*	9	58%	6%
CC(C)n1cnc2cc(NCc3ccccc3O)ccc21	86*	33%	52*	-12	28%	7%
CC1Cc2ccccc2N1C(=O)CCn1cccn1 (configuration not stated)	11	-2%	3	-6	7%	8%
COc1ccccc1N(C)S(=O)(=O)c1ccc(C(=O)Nc2cccc(Br)c2)cc1	.	.	.	46	.	13µM*
COc1ccc(C(=O)O/N=C(\N)c2ccccc2)cc1OC	91*	74%	44*	22	4%	1%
COc1ccc(N2CCN(c3ccc(S(=O)(=O)N(C(C)C)C(C)C)cn3)CC2)cc1	-2	?	-5	16	0%	-10%
CC(CN1CCCCC1)OC(=O)c1ccc2c(c1)OCO2 (configuration not stated)	24	-8%	25*	-29	-16%	12%
O=C(N/N=C/c1cccc(O)c1)N/N=C/c1cccc(O)c1	55*	?	28*	27	?	23%
CCc1ccc(NS(=O)(=O)c2ccc3[nH]cc(C(=O)NCCCOC(C)C)c(=O)c3c2)cc1	.	.	.	-1	.	.
Cc1ccc(O)c(-c2[nH]ncc2C(=O)c2ccc(Cl)cc2)c1	4	?	-2	-25	-13%	9%
Cc1nn(C(=O)c2cc3sccc3[nH]2)c(C)c1C	92*	79%	43*	171	29%	-17%
O=C(NCC(c1ccco1)N1CCN(c2ccccc2)CC1)C(=O)NC1CCCCC1 (configuration not stated)	.	1%	.	-7	7%	34%
CCC(=C(c1ccc(O)cc1)c1ccc(OCCN(C)C)cc1)c1ccccc1	.	.	.	-12	.	.
Cc1cc(C)cc(OCC(=O)Nc2nonc2-c2ccc(Br)cc2)c1	.	.	.	0	.	.
CCc1ccc(N(CC)C(=O)c2ccc3c(=O)n4c(nc3c2)CCCCC4)cc1	.	.	.	-21	.	.
O=C1NN(c2ccc(F)cc2)C(=O)/C1=C\C=C\c1ccco1	9	-1%	-2	-30	1.7µM*	6%
Cn1c(SCC(=O)c2ccccc2)nnc1-c1cccc(N)c1	65	.	29*	76	3%	-14%
COc1ccc(NC(=O)c2cc(OC)c(OC)c(OC)c2)cc1S(=O)(=O)N1CCCCC1	3	-34%	-9	122	?	?
COc1ccc(/C=N/Nc2nc(-c3cccc(S(=O)(=O)N4CCCC4)c3)cs2)cc1OC	+	9.3µM*	15	?	12µM*	10µM*
SMILES	Shiga inhibitor	Pf growth 48h	Cycloheximide cs	HCMV inh	Pf growth 96h	HCV inh
O=C(Nc1cccc(-c2nc3cc(Cl)ccc3o2)c1)C1CCCO1 (configuration not stated)	47	178%	14*	46	.	?
CCc1nnc(NS(=O)(=O)c2ccc(NC(=O)c3ccc(S(=O)(=O)N(CC)CC)cc3)cc2)s1	-5	13µM*	-2	-18	10%	3%
Cc1ccc(CNC(=O)Cn2ccn(-c3cccc(Cl)c3)c(=O)c2=O)cc1	.	.	.	-23	.	.
O=C(COC(=O)c1ncc(Cl)c(Cl)c1Cl)Nc1ccc(Cl)cn1	.	6%	.	-12	10%	5%
CC1CCN(C(=O)Cn2c(-c3cccs3)cc3cc(Cl)ccc32)CC1	.	.	.	-23	.	.
CCCCCOc1ccc(NC(=O)Cn2c(-c3cncs3)nc3ccccc32)cc1	.	.	.	-64*	.	.
CC1CCCC(NC(=S)NC(=O)c2ccccc2Br)C1C (configuration not stated)	+	?	9	-2	?	10%
COc1cc(C(=O)N/N=C(\C)c2ccc(NC(=O)Cc3ccccc3)cc2)ccc1O	45*	9%	39*	76	35%	-9%
CCC(CO)Nc1ccc(-c2n[nH]c(=O)c3ccccc23)cc1[N+](=O)[O-] (configuration not stated)	-5	?	1	-10	?	-28%
COc1cc(/C=C/C(=O)c2ccc([N+](=O)[O-])o2)ccc1O	.	13µM*	.	-77*	?	?
Cc1cccc(N=Cc2c(O)n(C)c(=O)n(C)c2=O)c1	25*	-1%	9	24	112%	-8%
COc1ccc(-c2csc(NC(=O)c3ccccc3F)c2C(=O)O)cc1	59*	53%	36*	.	?	8%
O=C(c1cccc(-c2ccc(O)cc2)c1)N1CCOCC1	22	.	13*	74	115%	21%
C#Cc1ccc([C@H]2C=C(C(=O)N3CCN(Cc4ccccc4)CC3)O[C@@H](OCc3ccc(CO)cc3)C2)cc1	-17	3.3µM*	-2	-76*	2.3µM*	?
Cc1ccc(CC2CC(=O)N(c3nc4ccccc4s3)C2=O)cc1 (configuration not stated)	-16	28%	0	-2	-25%	-1%
Cc1cccc(NC(=O)Cn2cc(C(=O)c3ccco3)c3ccccc32)c1C	.	.	.	-88*	.	.
O=C(NCC1(N2CCOCC2)CCCCC1)c1cccc(S(=O)(=O)N2CCc3ccccc3C2)c1	-6	8.3µM*	-3	59	?	?
Cc1nc2c(ccc3nc(NC(=O)C4CC4)sc32)s1	85*	35%	52*	35	10%	11%
